Test results reported in the supplement of paper PMC7801607.

Tests used:
[1] = tested on: CHO; assay: % viability of CHO cells (MTT); higher = less toxic; details: 48 h
In short: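 For 48 h, attached CHO cells (10^6 cells/well, 200 µL, seeded the night before) were kept in fresh medium carrying compound at 2 or 20 µM. A colorimetric tetrazolium (MTT) assay then gave survival as percent viability versus untreated cells.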

[2] = tested on: HepG2-A16-CD81; assay: % inhibition of HepG2 viability (CellTiter-Glo); higher = more toxic; details: 5 µM
[3] = tested on: Plasmodium falciparum NF54 stage IV/V gametocytes; assay: % inhibition of gametocyte viability (PrestoBlue); higher = more inhibition; details: 48 h
In short: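 Stage IV/V NF54 gametocytes at 2% gametocytaemia and 5% haematocrit (100 µL/well) were treated with compound at 1 or 5 µM and incubated for 48 h at 37 °C under stationary, hypoxic conditions. PrestoBlue (10 µL) was then added for 2 h, and fluorescence at 612 nm was read on 70 µL of transferred supernatant. Percent inhibition of gametocyte viability was normalised to vehicle and kill controls within one run.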

[4] = tested on: Plasmodium falciparum NF54 asexual blood stage; assay: % inhibition of asexual blood stage proliferation (pLDH); higher = more inhibition; details: 72 h
In short: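 Plasmodium falciparum NF54 ring-stage cultures (1% haematocrit, 2% parasitaemia) were incubated with compound at 2 or 20 µM for 72 h at 37 °C under 4% CO2, 3% O2 and 93% N2. Survival was read at 620 nm with the parasite lactate dehydrogenase assay. Results were reported as percent inhibition of asexual proliferation relative to controls.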

[5] = tested on: Plasmodium falciparum NF54 stage IV/V gametocytes; assay: % inhibition of gametocyte viability (ATP bioluminescence); higher = more inhibition; details: 24 h
In short: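 Stage IV/V NF54 gametocytes from density gradients (30,000 per well, 96-well plates) were incubated with compound at 1 or 5 µM for 24 h at 37 °C. A single run supplied percent inhibition of gametocyte viability, based on ATP measured with Promega BacTiter Glo and normalised to control wells.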

[6] = tested on: Plasmodium falciparum NF54 stage IV/V gametocytes; assay: % inhibition of gametocyte viability (luciferase reporter); higher = more inhibition; details: 48 h
In short: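 Stage IV/V gametocytes of the NF54-Pfs16-GFP-Luc line (2% gametocytaemia, 2% haematocrit) were exposed to compound at 1 or 5 µM. Incubation was 48 h at 37 °C, stationary and hypoxic. Luminescence was read on 30 µL lysate plus 30 µL Promega luciferin substrate on a GloMax-Multi+ reader with 10 s integration. Percent inhibition was normalised to DMSO and kill controls from a single run.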

[7] = tested on: Plasmodium berghei ANKA liver stage in HepG2-A16-CD81; assay: % inhibition of liver stage parasite viability (luciferase); higher = more inhibition; details: 5 µM; 48 h
Method: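 Single-concentration screen of the MMV Pandemic Response Box. P. falciparum NF54 asexual blood stages: pLDH assay, 72 h at 37 °C, 2 and 20 µM, n=2. Stage IV/V gametocytes (NF54): luciferase reporter (NF54-Pfs16-GFP-Luc, 48 h), ATP bioluminescence (24 h) and PrestoBlue (48 h) at 1 and 5 µM, n=1. P. berghei liver stage (luciferase in HepG2-A16-CD81, 48 h post infection) at 5 µM, n=4. All normalised to DMSO and kill controls as % inhibition.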
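For % inhibition of HepG2 viability (CellTiter-Glo) in this document: HepG2-A16-CD81 hepatoma cells plated as in the liver-stage assay but without sporozoites, with DMSO wells as negative and 25 µM puromycin as positive control.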

Structure (SMILES)	% viability of CHO cells ([1]; 2 µM)	% viability of CHO cells ([1]; 20 µM)	% inhibition of HepG2 viability [2]	% inhibition of gametocyte viability ([3]; 1 µM)	% inhibition of gametocyte viability ([3]; 5 µM)	% inhibition of asexual blood stage proliferation ([4]; 2 µM)	% inhibition of asexual blood stage proliferation ([4]; 20 µM)	% inhibition of gametocyte viability ([5]; 1 µM)	% inhibition of gametocyte viability ([5]; 5 µM)	% inhibition of gametocyte viability ([6]; 1 µM)	% inhibition of gametocyte viability ([6]; 5 µM)	% inhibition of liver stage parasite viability [7]
O=C1c2cccc3cccc(c23)C(=O)N1CC1CO1 (stereo unspecified)	107%	108%	-6.3%	7.65%	8.86%	22%	66.9%	< 0%	< 0%	< 0%	3.81%	14.1%
CCNC(=O)Nc1cn2c(-c3ncc(CC)cn3)cc(-c3cccnc3)cc2n1	91.8%	58.4%	0.015%	19.9%	36.7%	46%	88.1%	7.29%	24.5%	1.08%	6.06%	4.97%
c1cnc(NCc2ccc(CNc3ncccn3)cc2)nc1	85.1%	77.7%	-9.29%	9.96%	14.8%	13.7%	35.1%	< 0%	< 0%	3.69%	< 0%	25.6%
O=C1C=C(c2ccccc2)S(=O)(=O)c2ccccc21	91.6%	81.8%	-4.77%	53.4%	76%	-2.86%	54.4%	13.8%	83.4%	16%	85.4%	30.4%
Nc1nc(O)c2ncn(COCCO)c2n1	98.5%	121%	1.64%	< 0%	15.7%	21.3%	31.7%	< 0%	< 0%	< 0%	< 0%	26.7%
Nc1nc(F)nc2c1ncn2[C@H]1O[C@@H](CO)[C@H](O)[C@@H]1O	33.8%	4.44%	77.8%	21.2%	19.8%	67.3%	72.4%	11.1%	< 0%	4.93%	35.8%	76%
COc1ccc(NC(=O)c2cc3ccccn3n2)cc1	112%	57%	-0.446%	< 0%	10.6%	20.3%	87.1%	< 0%	< 0%	< 0%	< 0%	-110%
CC(N)C12CC3CC(CC(C3)C1)C2 (stereo unspecified)	115%	102%	-6.21%	4.36%	25%	15.8%	20.4%	7.67%	2.98%	< 0%	3.24%	-6%
CCCCCc1ccc(C(=O)NCCn2cc(CCCCCc3cnc(N)[nH]3)nn2)cc1	125%	153%	2.88%	< 0%	63.4%	72.9%	96.5%	< 0%	< 0%	< 0%	< 0%	37.7%
CCCCc1ccc(-c2cc(C(=O)O)cc(-c3ccc(Cl)cc3)n2)cc1	93.4%	108%	14.4%	9.55%	12.3%	43%	102%	< 0%	< 0%	0.176%	8.67%	40%
O=C(NCc1cccc2ccccc12)c1cccs1	101%	134%	7.63%	13.5%	24.3%	-14.2%	-4.95%	< 0%	< 0%	< 0%	< 0%	-19.8%
O=[N+]([O-])c1cn2c(n1)OC[C@@H](OCc1ccc(OC(F)(F)F)cc1)C2	92.7%	84.4%	10.7%	< 0%	< 0%	0.354%	10.1%	< 0%	< 0%	< 0%	3.32%	31.5%
O[C@@](Cn1cnnn1)(c1ccc(F)cc1F)C(F)(F)c1ccc(-c2ccc(OCC(F)(F)F)cc2)cn1	92.3%	95.9%	13%	1.61%	22.4%	7.2%	82.5%	< 0%	25.9%	< 0%	3.57%	40%
CCCCCOc1ccc(/C=C2\Oc3c(ccc(O)c3O)C2=O)c(O)c1	123%	127%	3.16%	< 0%	< 0%	2.75%	90.6%	< 0%	< 0%	< 0%	< 0%	15.2%
O=C(N[C@H](Cc1cccc2ccccc12)C(=O)NCCc1c[nH]cn1)C1Cc2ccccc2C1	95.1%	97.8%	0.483%	2.53%	32.6%	23%	81.3%	2.29%	1.33%	< 0%	2.07%	21.8%
Oc1ccc(NCc2ccccc2OCc2ccccc2)cc1	97.9%	103%	-1.04%	< 0%	< 0%	18.6%	95%	< 0%	< 0%	< 0%	< 0%	25.2%
O=S(=O)(Nc1ccc(-n2cccc2)cc1)c1ccc(Cl)c(Cl)c1	95%	90.4%	-0.822%	< 0%	< 0%	6.75%	24%	< 0%	< 0%	< 0%	< 0%	38%
CC(=O)NC[C@H]1CN(c2ccc(N3CCSCC3)c(F)c2)C(=O)O1	105%	91.5%	4.22%	< 0%	< 0%	37.1%	49.9%	< 0%	< 0%	< 0%	< 0%	50.2%
CC[C@@]1(O)C(=O)OCc2c1cc1n(c2=O)Cc2cc3c([N+](=O)[O-])cccc3nc2-1	128%	99.3%	65.7%	< 0%	< 0%	10.9%	66.6%	5.04%	< 0%	< 0%	< 0%	62.8%
N=C(N)c1ccc(COc2ccc(Cl)cc2)cc1	103%	102%	2.38%	< 0%	11.4%	11.1%	89.9%	0.321%	4.27%	< 0%	< 0%	-17.2%
Cc1c(OCC(F)(F)F)ccnc1CS(=O)c1nc2ccccc2[nH]1 (stereo unspecified)	87.1%	96.9%	1.82%	14.1%	15.8%	71.5%	95.5%	< 0%	< 0%	< 0%	< 0%	-23.2%
NC(=O)C(c1ccccc1)(c1ccccc1)[C@H]1CCCN(CCc2ccc3c(c2)CCO3)C1	91.2%	-0.304%	1.31%	33.7%	14%	-5.36%	68.4%	< 0%	< 0%	12%	< 0%	48.5%
Cc1ccc(N2CCC(CCOc3ccc(S(C)(=O)=O)cc3)CC2)nn1	89.6%	123%	1.45%	0.785%	< 0%	9.69%	64.6%	1.5%	< 0%	0.296%	< 0%	17.8%
